PubChem BioAssay AID504434 (National Center for Advancing Translational Sciences (NCATS), 2011)
Results filed as inconclusive are left out. The call rests on the fitted dose curve; in most records, active means well fitted curve in the direction sought with a large enough effect; inconclusive means small, poorly fitted or top-dose-only effect, or effect the other way, or another doubt; inactive means no such curve, though single readings can be large or run the other way.

experiment: Secondary Assay for lipid storage modulators: AML12 cell LDSA assay for probe SAR; conditions: AML12 lipid droplet accumulation, BODIPY 493/503 imaging, oleate; series mostly up to 46.1 µM; activity change, negative = inhibition: at the top concentration
Excerpt: NIH Molecular Libraries Probe Production Centers Network [MLPCN] NIH Chemical Genomics Center [NCGC] MLPCN Grant: 1 R03 MH085686-01 Assay Submitter (PI): Beller, Mathias; Max-Planck-Institut fur Biophysikalische Chemie NCGC Assay Overview: Storing lipids as a reservoir for energy or the anabolism of elementary metabolites is a common feature of probably all cells and is conserved from bacteria to humans. The universal cellular lipid storage organelle is the so-called lipid storage droplet (LD). Although ubiquitous, LDs share a simple structure composed of a hydrophobic core that harbors the storage lipids, which is shielded by a droplet-specific phospholipid monolayer to which proteins are attached. The current model of LD biogenesis involves an incorporation of the lipid core into the membrane leaflets of the endoplasmic reticulum (ER) followed by a subsequent budding-like maturation of a LD, which ultimately pinches off. Once released, LD volume can increase by localized lipogenesis or fusion of existing droplet. Storage lipids are re-mobilized enzymatically by lipase activity. Lipase regulation in the adipocyte is heavily studied and involves multiple components including catecholamine signaling, the LD-associated proteins Perilipin and comparative gene identification (CGI-58) and at least two lipases named hormone sensitive lipase (HSL) and adipocyte triglyceride lipase (ATGL). LD regulation outside of the adipocyte is poorly understood and only few components are known. However, there is an urgent need to learn more about ectopic fat depots as mislocalized storage of lipids, for example in the liver or muscle, is an eminent health problem associated with insulin resistance or the metabolic syndrome.
NCGC Assay Protocol Summary: The assay was performed with AML12 cells, using an oleic acid feeding protocol similar to the S3 assay. We dispensed 4 uL of cells to give 700 cells/well into Greiner bio-one 1,536-well plates (black walled, clear bottom). Triacsin C (Sigma-Aldrich T-4540), an inhibitor of long-chain fatty acyl CoA synthetase that blocks synthesis of triglycerides, was used as a positive control for lipid under-storage using a final concentration of 20 uM. The orexin antagonist, SB408124 - previously identified to stimulate lipid over-storage, was used as a positive control for lipid over-storage using a final concentration of 20 uM. A total of 23 nL of compound solution of different concentrations were transferred to the assay plates using a Kalypsys pin tool equipped with a 1,536-pin array containing 10-nL slotted pins (FP1S10, 0.457-mm diameter, 50.8 mm long; V&P Scientific). One microliter of oleic acid was added (400 uM final concentration), and the plate was lidded with stainless steel rubber gasket lined lids containing pinholes. After 18-24 h incubation at […] and 95% humidity, 4 uL of the dyes BODIPY 493/503 (Molecular Probes) and the Cell Tracker Red CMTPX dye (Molecular Probes) were added to the wells to stain lipid droplets and enumerate cell number, respectively. Fluorescence was detected by excitation of the fluorophores with a 488-nm laser on an Acumen Explorer (TTP Lab Tech). The total intensity in channel 2 (500-530 nm) reflected lipid droplet accumulation. Cells were detected using channel 3 (575-640 nm) with 5-um width and 100-um depth filters. The ratio of the number of objects in PMT channel 2 over the number of objects in PMT channel 3 was also calculated. Percent activity was computed relative to an internal control (100% inhibited lipid droplet deposition due to the presence of 20 uM Triacsin C), which was added to 32 wells/plate.

Activity change, negative = inhibition, inactive:
O=C(CSc1nnc(NCc2ccccc2)s1)Nc1nc(-c2ccc(F)c(F)c2)cs1 30%, O=C(CSc1nnc(NCc2ccccc2)s1)Nc1nc(-c2cccc(Br)c2)cs1 18.6%, Cc1sc(NC(=O)Cc2cccs2)nc1-c1ccccc1 -27.1%, CCOc1ccc(CCNC(=O)c2cc3sccc3[nH]2)cc1OCC -1.32%, CCOC(=O)C1CCN(C(=O)C(C)(C)NC(=O)Nc2ccc3sccc3c2)CC1 -34.8%, CCOC(=O)C1CCN(C(=O)C(C)(C)NC(=O)Nc2ccc3ccccc3c2)CC1 -61.8%, O=C(Cc1cccs1)Nc1nc(-c2ccc(F)cc2)cs1 4.29%, S=C(Nc1cc(Cl)ccc1Oc1ccccc1)N1CCN(c2ncccn2)CC1 10%, COCCn1c(-c2ccc(C)cc2)cnc1SCC(=O)Nc1nc(C)cs1 -34.2%, CC1=C(C(=O)NC2CCCc3c2cnn3-c2ccc(F)cc2F)OCCO1 (stereo not given) -10.5%, CCOC(=O)C1CCN(C(=O)C(C)(C)NC(=O)Nc2cccc(C(=O)OC)c2)CC1 -29.2%, Cc1ccc(CC(=O)Nc2nc(-c3cccs3)cs2)cc1 -12.9%, CC(C)(C)OC(=O)NCCOCCOCCOc1ccc(-n2ncc3c2CCCC3NC(=O)c2ccccn2)cc1 (stereo not given) -35.4%, O=C(NC1CCCc2c1cnn2-c1ccc(F)cc1F)c1cccc(F)c1F (stereo not given) -1.43%, CCn1c(C(=O)NCCc2ccc(OC)cc2)cc2sccc21 -5.26%, Cc1cccc(-c2ccc3ncnc(NCc4cccc(F)c4)c3c2)c1 -19.7%, COc1ccc(Cl)cc1NC(=S)N1CCN(c2ccc(F)cc2)CC1 -21.4%, COc1ccc(Cl)cc1NC(=S)N1CCN(c2ccccc2F)CC1 42.9%, O=C(NC1CCCc2c1cnn2-c1ccc(F)cc1F)c1cccc(=O)[nH]1 (stereo not given) -22.4%, Cc1ccc(-c2cnc(SCC(=O)Nc3nc(C)cs3)n2Cc2ccco2)cc1 -24.1%, O=C(NC1CCCc2c1cnn2-c1ccc(F)cc1F)c1ccn[nH]1 (stereo not given) -31.6%, Cc1ccc(-c2cnc(SCC(=O)Nc3nccs3)n2Cc2ccco2)cc1 -10.1%, O=C(NC1CCCc2c1cnn2-c1cc(F)cc(F)c1)c1cccc2nccnc12 (stereo not given) -45.6% [at 30.7 µM], CCn1c(-c2ccc(C)cc2)cnc1SCC(=O)Nc1nc(C)cs1 -8.86%, COc1ccc(Cl)cc1NC(=S)N1CCN(c2ccccc2)CC1 -22.9%, COc1ccccc1NC(=S)N1CCN(c2cc(Cl)ccc2C)CC1 -20%, CCOC(=O)C1CCN(C(=O)C(C)(C)NC(=O)Nc2cccc(-c3csc(C)n3)c2)CC1 -30.2%, CCn1c(C(=O)NCCc2ccc(OC)c(OC)c2)cc2sccc21 -25%, O=C(NC1CCCc2c1cnn2-c1ccccc1F)c1ccc2ncccc2c1 (stereo not given) 12.9%, O=C(NC1CCCc2c1cnn2-c1ccc(F)cc1F)c1cccs1 (stereo not given) -23.7%, COc1ccc(-c2cnc(SCC(=O)Nc3nc(C)cs3)n2-c2ccccc2)cc1 15.2%, COc1ccc(NC(=S)N2CCN(c3cccc(Cl)c3)CC2)c(OC)c1 15.7%, O=C(NC1CCCc2c1cnn2-c1ccc(F)cc1F)c1cnon1 (stereo not given) -39.5%, COc1ccc(CCNC(=O)c2cc3sc(C)cc3n2C)cc1OC 8.57%, CCOC(=O)C1CCN(C(=O)C(C)(C)NC(=O)Nc2ccc(N)cc2)CC1 -8.33%, O=C(NC1CCCc2c1cnn2-c1ccc(F)cc1F)c1ccncc1 (stereo not given) -15.8%, O=C(Cc1cccs1)Nc1nc(-c2ccc3c(c2)CCC3)cs1 12.9%, CCOc1ccc(CCNC(=O)c2cc3sccc3n2C)cc1OCC -27.6%, O=C(NC1CCCc2c1cnn2-c1ccc(F)cc1F)C1CCCCC1 (stereo not given) 5.26%, CCOC(=O)C1CCN(C(=O)C(C)(C)NC(=O)Nc2ccc([N+](=O)[O-])cc2)CC1 -39.6%
